# Source: the supplement of paper PMC11741263, “Chemoproteomic Profiling of C. albicans for Characterization of Anti-fungal Kinase Inhibitors” (bioRxiv, 2025)
# Compound: Cc1[nH]nc2ccc(-c3cc(OC[C@@H](N)Cc4ccccc4)cnc3-c3ccoc3)cc12
# Assay: MIB bead binding, log2 fold change vs DMSO (log2 ratio); higher = less competition (weaker engagement)
# UniProt P50613, sequence (P50613 whole entry, looked up): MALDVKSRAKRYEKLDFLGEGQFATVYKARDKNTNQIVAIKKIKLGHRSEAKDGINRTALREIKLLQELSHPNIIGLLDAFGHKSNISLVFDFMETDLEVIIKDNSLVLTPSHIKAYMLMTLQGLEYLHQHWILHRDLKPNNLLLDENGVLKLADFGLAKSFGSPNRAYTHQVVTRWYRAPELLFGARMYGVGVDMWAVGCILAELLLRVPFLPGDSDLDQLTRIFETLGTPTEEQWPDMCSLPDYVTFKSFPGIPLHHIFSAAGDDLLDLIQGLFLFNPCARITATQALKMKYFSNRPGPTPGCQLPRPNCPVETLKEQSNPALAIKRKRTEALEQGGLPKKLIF
# UniProt Q5AG71, sequence (Q5AG71 whole entry): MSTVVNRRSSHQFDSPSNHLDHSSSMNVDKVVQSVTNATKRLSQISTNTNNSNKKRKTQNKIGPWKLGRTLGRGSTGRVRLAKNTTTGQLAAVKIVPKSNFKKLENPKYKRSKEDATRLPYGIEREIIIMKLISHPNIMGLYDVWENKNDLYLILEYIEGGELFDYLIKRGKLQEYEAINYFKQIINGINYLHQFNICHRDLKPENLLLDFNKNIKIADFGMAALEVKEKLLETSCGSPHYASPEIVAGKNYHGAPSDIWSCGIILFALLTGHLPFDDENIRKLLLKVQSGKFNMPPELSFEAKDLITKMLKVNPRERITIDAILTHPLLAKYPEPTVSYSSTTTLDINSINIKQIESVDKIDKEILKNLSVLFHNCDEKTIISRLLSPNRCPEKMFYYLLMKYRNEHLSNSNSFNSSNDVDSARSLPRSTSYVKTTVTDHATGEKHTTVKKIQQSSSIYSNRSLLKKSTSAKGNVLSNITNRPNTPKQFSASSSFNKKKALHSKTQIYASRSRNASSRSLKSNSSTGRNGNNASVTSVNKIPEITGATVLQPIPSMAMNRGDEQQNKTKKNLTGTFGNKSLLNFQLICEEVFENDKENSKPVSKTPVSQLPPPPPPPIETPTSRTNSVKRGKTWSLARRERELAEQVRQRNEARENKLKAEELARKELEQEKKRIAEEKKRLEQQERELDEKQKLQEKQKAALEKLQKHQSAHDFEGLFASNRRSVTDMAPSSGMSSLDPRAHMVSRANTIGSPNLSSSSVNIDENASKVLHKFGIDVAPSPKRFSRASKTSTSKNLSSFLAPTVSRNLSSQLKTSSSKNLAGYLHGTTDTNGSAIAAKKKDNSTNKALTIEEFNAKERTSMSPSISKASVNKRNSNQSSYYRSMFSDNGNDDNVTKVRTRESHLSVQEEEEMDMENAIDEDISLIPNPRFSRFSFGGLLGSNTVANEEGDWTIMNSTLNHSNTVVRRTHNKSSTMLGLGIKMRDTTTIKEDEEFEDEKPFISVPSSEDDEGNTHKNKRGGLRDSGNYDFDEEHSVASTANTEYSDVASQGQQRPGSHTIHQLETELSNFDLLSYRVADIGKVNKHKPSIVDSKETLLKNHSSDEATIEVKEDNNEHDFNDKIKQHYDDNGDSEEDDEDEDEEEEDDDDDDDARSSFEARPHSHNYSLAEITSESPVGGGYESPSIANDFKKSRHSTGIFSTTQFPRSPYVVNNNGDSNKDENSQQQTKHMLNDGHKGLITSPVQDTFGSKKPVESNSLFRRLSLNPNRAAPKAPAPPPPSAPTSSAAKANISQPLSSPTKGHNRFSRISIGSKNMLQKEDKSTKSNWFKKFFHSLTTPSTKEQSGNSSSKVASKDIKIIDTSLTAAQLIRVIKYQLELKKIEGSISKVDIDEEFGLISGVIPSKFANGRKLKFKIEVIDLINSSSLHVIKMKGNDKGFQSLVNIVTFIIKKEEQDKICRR
# UniProt O75460, sequence (O75460 whole entry, looked up): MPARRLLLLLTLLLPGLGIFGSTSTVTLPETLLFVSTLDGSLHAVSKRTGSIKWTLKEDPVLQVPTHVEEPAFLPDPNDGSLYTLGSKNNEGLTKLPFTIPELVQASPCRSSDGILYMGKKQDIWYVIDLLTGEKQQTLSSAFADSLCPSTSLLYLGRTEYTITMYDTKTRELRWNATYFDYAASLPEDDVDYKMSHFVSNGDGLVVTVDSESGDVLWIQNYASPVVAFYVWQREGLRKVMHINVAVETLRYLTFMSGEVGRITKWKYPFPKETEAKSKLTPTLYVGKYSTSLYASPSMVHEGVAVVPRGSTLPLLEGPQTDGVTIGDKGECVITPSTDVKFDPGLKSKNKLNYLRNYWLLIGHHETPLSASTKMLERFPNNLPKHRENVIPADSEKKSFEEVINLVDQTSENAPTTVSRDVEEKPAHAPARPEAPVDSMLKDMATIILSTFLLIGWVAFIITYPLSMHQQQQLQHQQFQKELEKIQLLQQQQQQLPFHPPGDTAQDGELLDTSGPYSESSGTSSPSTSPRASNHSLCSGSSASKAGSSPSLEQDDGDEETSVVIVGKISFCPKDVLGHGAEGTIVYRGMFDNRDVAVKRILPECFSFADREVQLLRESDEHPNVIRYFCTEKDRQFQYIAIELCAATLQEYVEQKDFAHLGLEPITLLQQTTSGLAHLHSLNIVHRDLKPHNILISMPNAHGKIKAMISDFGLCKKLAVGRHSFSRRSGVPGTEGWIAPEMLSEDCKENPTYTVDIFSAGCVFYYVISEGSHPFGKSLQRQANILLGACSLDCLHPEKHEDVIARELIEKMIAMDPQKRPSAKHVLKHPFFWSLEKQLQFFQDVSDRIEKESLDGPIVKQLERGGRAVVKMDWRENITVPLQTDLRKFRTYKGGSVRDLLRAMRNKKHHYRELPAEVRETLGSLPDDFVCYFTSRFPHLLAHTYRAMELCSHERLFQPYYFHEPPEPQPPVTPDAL
# UniProt P52497, sequence (P52497 whole entry): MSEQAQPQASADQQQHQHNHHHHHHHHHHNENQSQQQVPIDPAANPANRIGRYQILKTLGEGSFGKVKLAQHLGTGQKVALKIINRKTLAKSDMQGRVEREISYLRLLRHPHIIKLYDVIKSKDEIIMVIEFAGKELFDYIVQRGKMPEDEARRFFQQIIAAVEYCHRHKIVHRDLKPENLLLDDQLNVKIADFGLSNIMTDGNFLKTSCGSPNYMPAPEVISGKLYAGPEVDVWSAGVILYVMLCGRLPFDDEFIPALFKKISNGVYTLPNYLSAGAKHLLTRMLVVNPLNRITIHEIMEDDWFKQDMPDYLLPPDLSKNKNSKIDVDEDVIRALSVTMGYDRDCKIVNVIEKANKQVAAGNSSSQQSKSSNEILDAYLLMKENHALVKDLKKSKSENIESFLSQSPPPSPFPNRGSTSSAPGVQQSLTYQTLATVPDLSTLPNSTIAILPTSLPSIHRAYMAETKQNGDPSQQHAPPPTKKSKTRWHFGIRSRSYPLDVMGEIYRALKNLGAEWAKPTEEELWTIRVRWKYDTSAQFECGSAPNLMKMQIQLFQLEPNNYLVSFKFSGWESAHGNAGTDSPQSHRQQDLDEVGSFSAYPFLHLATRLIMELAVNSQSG
# UniProt Q9HGY5, sequence (Q9HGY5 whole entry): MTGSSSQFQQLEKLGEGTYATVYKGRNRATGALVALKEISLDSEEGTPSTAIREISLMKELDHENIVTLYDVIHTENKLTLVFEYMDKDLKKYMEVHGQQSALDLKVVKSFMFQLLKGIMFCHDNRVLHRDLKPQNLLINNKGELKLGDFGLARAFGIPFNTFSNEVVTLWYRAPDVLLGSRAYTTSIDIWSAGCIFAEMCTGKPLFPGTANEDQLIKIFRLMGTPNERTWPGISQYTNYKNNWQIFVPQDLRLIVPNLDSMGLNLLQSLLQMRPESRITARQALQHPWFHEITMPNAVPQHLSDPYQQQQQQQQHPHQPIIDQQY
# UniProt Q5AHG6, sequence (Q5AHG6 whole entry): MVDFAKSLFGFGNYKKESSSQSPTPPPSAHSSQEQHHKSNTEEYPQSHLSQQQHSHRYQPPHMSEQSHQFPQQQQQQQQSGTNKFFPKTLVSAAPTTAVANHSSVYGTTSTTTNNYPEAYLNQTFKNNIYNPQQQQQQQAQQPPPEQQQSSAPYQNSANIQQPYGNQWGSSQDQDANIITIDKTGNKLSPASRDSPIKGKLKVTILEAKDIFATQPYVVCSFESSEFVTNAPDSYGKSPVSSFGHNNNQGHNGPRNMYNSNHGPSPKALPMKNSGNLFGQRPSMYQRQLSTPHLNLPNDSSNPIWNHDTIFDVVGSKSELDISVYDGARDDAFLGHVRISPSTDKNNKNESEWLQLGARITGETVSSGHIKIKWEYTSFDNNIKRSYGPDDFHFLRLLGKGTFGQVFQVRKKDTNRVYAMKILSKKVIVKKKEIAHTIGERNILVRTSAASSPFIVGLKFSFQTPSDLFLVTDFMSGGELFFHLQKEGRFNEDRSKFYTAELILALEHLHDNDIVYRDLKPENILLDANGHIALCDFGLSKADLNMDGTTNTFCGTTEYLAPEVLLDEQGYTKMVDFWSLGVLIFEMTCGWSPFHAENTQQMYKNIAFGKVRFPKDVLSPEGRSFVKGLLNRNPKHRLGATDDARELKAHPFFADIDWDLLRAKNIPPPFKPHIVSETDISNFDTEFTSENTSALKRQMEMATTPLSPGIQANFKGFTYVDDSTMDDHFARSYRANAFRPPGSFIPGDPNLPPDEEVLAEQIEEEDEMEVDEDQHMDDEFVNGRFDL
target,measurement,setting,value
RTK1,MIB bead binding (log2),0.1 µM,0.0613
same,MIB bead binding (log2),1 µM,0.118
same,MIB bead binding (log2),10 µM,-1.04
TPK2,MIB bead binding (log2),0.1 µM,-0.0872
same,MIB bead binding (log2),1 µM,0.0369
same,MIB bead binding (log2),10 µM,-2.41
KIN2,MIB bead binding (log2),0.1 µM,-0.0805
same,MIB bead binding (log2),1 µM,-0.118
same,MIB bead binding (log2),10 µM,-0.154
RIM11,MIB bead binding (log2),0.1 µM,-0.208
same,MIB bead binding (log2),1 µM,-0.891
same,MIB bead binding (log2),10 µM,-3.89
PHO85 (UniProt Q9HGY5),MIB bead binding (log2),0.1 µM,0.238
same,MIB bead binding (log2),1 µM,0.232
same,MIB bead binding (log2),10 µM,-0.87
CAK1 (UniProt P50613),MIB bead binding (log2),0.1 µM,-0.167
same,MIB bead binding (log2),1 µM,0.067
same,MIB bead binding (log2),10 µM,-2.18
HRR25,MIB bead binding (log2),0.1 µM,-0.165
same,MIB bead binding (log2),1 µM,-0.114
same,MIB bead binding (log2),10 µM,-1.89
YCK2,MIB bead binding (log2),0.1 µM,-0.488
same,MIB bead binding (log2),1 µM,-1.75
same,MIB bead binding (log2),10 µM,-3.65
SCH9 (UniProt Q5AHG6),MIB bead binding (log2),0.1 µM,-0.2
same,MIB bead binding (log2),1 µM,-0.178
same,MIB bead binding (log2),10 µM,-1.05
CMK2,MIB bead binding (log2),0.1 µM,0.0395
same,MIB bead binding (log2),1 µM,0.585
SNF1 (UniProt P52497),MIB bead binding (log2),0.1 µM,-0.272
same,MIB bead binding (log2),1 µM,-0.136
same,MIB bead binding (log2),10 µM,-1.78
POM1,MIB bead binding (log2),0.1 µM,-0.418
same,MIB bead binding (log2),1 µM,-0.345
same,MIB bead binding (log2),10 µM,-2.53
NIK1 (UniProt Q5A599),MIB bead binding (log2),0.1 µM,-0.731
same,MIB bead binding (log2),1 µM,0.254
orf19.4518,MIB bead binding (log2),0.1 µM,-0.0101
same,MIB bead binding (log2),1 µM,-0.0109
same,MIB bead binding (log2),10 µM,-0.0364
MKC1,MIB bead binding (log2),0.1 µM,-0.00282
same,MIB bead binding (log2),1 µM,0.0129
same,MIB bead binding (log2),10 µM,-1.76
CDC7 (UniProt O00311),MIB bead binding (log2),0.1 µM,-0.0168
same,MIB bead binding (log2),1 µM,-0.237
HST7,MIB bead binding (log2),0.1 µM,0.106
same,MIB bead binding (log2),1 µM,-0.0777
same,MIB bead binding (log2),10 µM,-1.68
CEK1,MIB bead binding (log2),0.1 µM,-0.256
same,MIB bead binding (log2),1 µM,-0.317
same,MIB bead binding (log2),10 µM,-1.74
CTK1,MIB bead binding (log2),0.1 µM,-0.0626
same,MIB bead binding (log2),1 µM,-0.159
orf19.3456,MIB bead binding (log2),0.1 µM,-0.328
same,MIB bead binding (log2),1 µM,-0.791
IKS1,MIB bead binding (log2),0.1 µM,-0.323
same,MIB bead binding (log2),1 µM,-0.0927
ENV7,MIB bead binding (log2),0.1 µM,-0.351
same,MIB bead binding (log2),1 µM,0.16
same,MIB bead binding (log2),10 µM,-1.89
CMK1,MIB bead binding (log2),0.1 µM,0.142
same,MIB bead binding (log2),1 µM,0.154
same,MIB bead binding (log2),10 µM,-0.566
CAALFM_C106360WA,MIB bead binding (log2),0.1 µM,-0.234
same,MIB bead binding (log2),1 µM,-0.165
IRE1 (UniProt O75460),MIB bead binding (log2),0.1 µM,-0.11
same,MIB bead binding (log2),1 µM,0.0485
same,MIB bead binding (log2),10 µM,-0.0877
HSL1 (UniProt Q5AG71),MIB bead binding (log2),0.1 µM,0.351
same,MIB bead binding (log2),1 µM,0.197
same,MIB bead binding (log2),10 µM,-0.67
orf19.4144,MIB bead binding (log2),0.1 µM,-0.0982
same,MIB bead binding (log2),1 µM,-0.112
same,MIB bead binding (log2),10 µM,-2.63
